# Assay results published in PubChem BioAssay (NCI).
# The panel holds about 83,000 compounds, 20% with a hit somewhere; the sample as a whole holds those more often.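 Activity criterion: percent growth below 10, measured after cells in 96-well plates were exposed to a single compound concentration for 48 hours.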 Unmarked numbers belong to inactive results. Active and inactive are the calls of the source.
# Columns and labels:
# Assay in all cases: NCI-60 one-dose screen, 48 h (100 = growth as untreated, 0 = no growth, -100 = all killed)
# [1] = system: HL-60(TB) leukemia; conditions: 10 µM unless noted
# [2] = system: NCI-H226 lung; conditions: 10 µM
# [3] = system: NCI-H322M lung; conditions: 10 µM
# [4] = system: HOP-62 NSCLC; conditions: 10 µM
# [5] = system: NCI-H460 lung; conditions: 10 µM
# [6] = system: A549/ATCC NSCLC; conditions: 10 µM
# [7] = system: 786-0 renal; conditions: 10 µM
# [8] = system: DU-145 prostate; conditions: 10 µM
# [9] = system: SF-268 CNS; conditions: 10 µM
# [10] = system: SF-295 CNS; conditions: 10 µM
# [11] = system: SF-539 CNS; conditions: 10 µM
# [12] = system: HCT-15 colon; conditions: 10 µM
# [13] = system: SNB-75 CNS; conditions: 10 µM
# [14] = system: SNB-19 CNS; conditions: 10 µM
# [15] = system: U251 CNS; conditions: 10 µM
# [16] = system: PC-3 prostate; conditions: 10 µM
# [17] = system: EKVX NSCLC; conditions: 10 µM
# [18] = system: UO-31 renal; conditions: 10 µM
# [19] = system: ACHN renal; conditions: 10 µM
# [20] = system: CCRF-CEM leukemia; conditions: 10 µM
compound,measurement,setting,value
Cc1ccc(NC(=O)c2ccc(CN3CCN(C)CC3)cc2)cc1Oc1ccc(-c2[nH]nc3ncnc(N)c23)cc1,growth,[1],126%
IP(CCCCCCCCCCSc1n(Cc2ccc3ccccc3c2)c(-c2ccccc2)c(-c2ccccc2)[n+]1Cc1ccc2ccccc2c1)(c1ccccc1)(c1ccccc1)c1ccccc1,growth,[1],-62.5% (active)
C=C(C)[C@@H]1CC[C@]2(C)[C@H](CC=C3[C@@H]4CC(C)(C)CC[C@]4(C(=O)NCC#CCN4CCN(C)CC4)CC[C@]32C)[C@@]1(C)CCC#N,growth,[1],-47.9% (active)
C=CCn1c(SCC(=O)Nc2ccc(C(=O)/C=C/c3ccc(C)cc3)cc2)nnc1-c1c[nH]c2ccccc12,growth,[1],98.4%
CC/C(=C/c1cc(OC)ccc1O)c1ccc2cc(OC)ccc2[o+]1,growth,[1],6.9% (active)
CN1CCN(CC#CCn2c3c(c4ccccc42)C[C@]2(C)[C@H]4CC=C5[C@@H]6CC(C)(C)CC[C@]6(C(=O)N6CCOCC6)CC[C@@]5(C)[C@]4(C)CC[C@H]2C3(C)C)CC1,growth,[1],16.2%
C#Cc1nc(/C=C/C(=O)c2nccn2C)cs1,growth,[1],-40.3% (active)
NS(=O)(=O)c1ccc(-n2cc(CN3CCNCC3)nn2)cc1,growth,[1],107%
C#Cc1nc(C2=C(C)C(O)CC2)cs1 (stereo not given),growth,[1],94.2%
CN1CCN(c2ccc(C(=O)/C=C/c3ccc(Cl)c(C(F)(F)F)c3)cc2)CC1,growth,[1],-22.6% (active)
CN1CCN(c2ccc(Nc3nc(NCCCNS(=O)(=O)c4ccc(C(F)(F)F)cc4)c4sccc4n3)cc2)CC1,growth,[1],-47.4% (active)
CN1CCN(c2ccc3c(c2)nc(NNC(=O)c2ccncn2)c2cccn23)CC1,growth,[1],10.4%
COc1ccc2[nH]cc(/C=N/Nc3ccnc4cc(Cl)ccc34)c2c1,growth,[1],-56.1% (active)
Cn1c2nc3ccccc3c-2cc2ccccc21,growth,[1],41.6%
COc1ccc(C(C)=C(c2ccc(OCCN3CCCCCC3)cc2)c2ccc(OCCN3CCCCCC3)cc2)cc1,growth,[1],-46.9% (active)
Cc1cn(-c2cc(NC(=O)c3cncc(C#Cc4cnc5ccc(OCCCS(C)(=O)=O)nn45)c3)cc(C(F)(F)F)c2)cn1,growth,[1],-6.15% (active)
CCCCCc1ccc(S(=O)(=O)Nc2cccc(-c3csc(NCCN4CCN(C)CC4)n3)c2)cc1,growth,[1],0.22% (active)
CC1(C)CC[C@]2(C(=O)O)CC[C@]3(C)C(=CC[C@@H]4[C@@]5(C)CC/C(=N\OCCC#N)C(C)(C)[C@@H]5CC[C@]43C)[C@@H]2C1,growth,[1],148%
Cc1ccc(-n2cc(/C=N/NC(=O)c3ccncc3)c(-c3ccc(S(C)(=O)=O)cc3)n2)cc1,growth,[1],76.4%
C#CCOC(=O)[C@@H]1CCCN1CC#C,growth,[1],85.3%
COC(=O)Nc1ccc(-c2nc(-c3cccc(O)c3)c(-c3ccnc(Br)c3)[nH]2)cc1,growth,[1],28.1%
Cn1ccnc1C(=O)/C=C/c1ccc(NC(=O)Nc2ccc(Cl)cc2)cc1,growth,[1],44.2%
CCNC(=O)Oc1ccc(/C(=C(/C)c2ccc(Cl)cc2)c2ccc(OCCN3CCCC3)cc2)cc1,growth,[1],56.2%
C=C(C)[C@@H]1CC[C@]2(COCCCNCCC#N)CC[C@]3(C)[C@H](CC[C@@H]4[C@@]5(C)CC[C@H](OCCCNCCC#N)C(C)(C)[C@@H]5CC[C@]43C)[C@@H]12,growth,[1],0.0603% (active)
N=C1CC(=O)NN1C(=O)CSc1nc2sc3c(c2c(=O)n1-c1ccc(Cl)cc1)CCCC3,growth,[1],108%
CC(=O)N1C(=S)NC(=O)C1CC(C)C (stereo not given),growth,[1],106%
CCCCSc1nnc(-c2ccc(-c3ccc(Cl)cc3)nc2C)o1,growth,[1],91.9%
COc1cc(-c2nc(-c3ccccc3)[nH]c2-c2ccnc(NCCCNS(=O)(=O)c3ccc(C)cc3)n2)ccc1F,growth,[1],93.4%
CNCc1cccc2c1OCCCCCCC(C)(O)CC(C)(C)S(=O)(=O)c1ccc(cc1)-c1cnc(N)c(n1)C(=O)N2 (stereo not given),growth,[1],-44.1% (active)
C#CCN(C)CCCOc1ccc(NC(=O)CCCCCCCCC(=O)NO)cc1Cl,growth,[1],28.6%
CCCCCCNC(=O)Oc1ccc(/C(=C(/C)c2ccc(Cl)cc2)c2ccc(OCCN3CCCCCC3)cc2)cc1,growth,[1],32.4%
NC(=S)n1c(=O)n(-c2cccc(C(F)(F)F)c2)c(=O)c2cc(-c3ccc(F)cc3F)ccc21,growth,[1],-46.8% (active)
COc1cc(/C=N/n2cnc3oc(-c4ccccc4)cc3c2=N)cc(CN2CCCCC2)c1O,growth,[1],-17.1% (active)
C(=C(\C1=NCCN1)n1cnc2ccccc21)/c1ccc2ccccc2c1,growth,[1],50.5%
COc1ccc(-c2nc3ccc(-c4nnc(SCC(=O)Nc5ccc(C(=O)/C=C/c6ccc(Cl)cc6)cc5)o4)cc3[nH]2)cc1OC,growth,[1],88.7%
COc1cc(/C=C/C(=O)c2ccc(Cl)cc2)ccc1Oc1nc(NCCO)nc(N2CCOCC2)n1,growth,[1],93.7%
c1cn2c(ccc3nc(-c4cn[nH]c4)c4c(c32)CCCC4)n1,growth,[1],73.8%
C#C[C@]1(O)CC[C@H]2[C@@H]3CC=C4c5sc(Nc6cccc(C)n6)nc5CC[C@]4(C)[C@H]3CC[C@@]21C,growth,[1],-8.95% (active)
CC1=C(C)C(=O)C(Nc2cccc(C)c2)=C(Br)C1=O,growth,[1],37%
NC1CCc2cc(O)c(O)cc2C1 (stereo not given),growth,[2],90.7%
same,growth,[3],98.6%
same,growth,[4],100%
same,growth,[5],87%
same,growth,[6],82.3%
same,growth,[7],84.7%
same,growth,[8],94.3%
same,growth,[9],104%
same,growth,[10],95%
same,growth,[11],94.8%
same,growth,[12],41.8%
same,growth,[13],82.6%
same,growth,[14],98%
same,growth,[15],79.6%
same,growth,[16],76.1%
same,growth,[17],93.9%
same,growth,[18],85.1%
same,growth,[19],96.9%
same,growth,[1],32.9%
same,growth,[20],48%
Oc1ccc(CSc2nnc(-c3ccncc3)n2-c2ccccc2)c2cccnc12,growth,[1],10.9%
CCOP(=O)(OCC)OC[C@]12CCC(C)(C)C[C@H]1C1=CC[C@@H]3[C@@]4(C)CC[C@H](OP(=O)(OCC)OCC)C(C)(C)[C@@H]4CC[C@@]3(C)[C@]1(C)CC2,growth,[1],8.99% (active)
COC(=O)c1ccc(NC(=S)N2CCc3ccc([N+](=O)[O-])cc3C2)cc1O,growth,[1],97.7%
O=c1[nH]c(CCl)nc2c1cnn2-c1ccccc1,growth,[1],109%
CCCCSC1=C(Cl)CN(c2ccccc2)C1=O,growth,[1],105%
COc1cc(C(=O)C[n+]2ccc3ccccc3c2)cc(OC)c1OC,growth,[1],92.7%
CC(C)[C@H]1c2[nH]c3ccccc3c2C[C@H]2C(=O)N(CCCCCCC(=O)NO)CC(=O)N12,growth,[1],96.1%
COc1ccc(/C=N\NC(=O)c2ccc3nc(-c4ccc(Br)cc4)[nH]c3c2)cc1,growth,[1],84.4%
Cc1cc(-c2ccc3nc(N)sc3c2)nc2ccc3[nH]ncc3c12,growth,[1],25.8%
C=C1C(=O)O[C@@H]2C[C@@H](C)CCC(=O)[C@](C)(OC(C)=O)C[C@H](OC(=O)/C(C)=C\C)[C@@H]12,growth,[1],26.4%
CN1CCN(Cc2ccc(NC(=O)c3cncc(C#Cc4cnc5ccc(OCCCS(C)(=O)=O)nn45)c3)cc2C(F)(F)F)CC1,growth,[1],-6.31% (active)
O=C(Nc1cccc(Cl)c1)Nc1nc2ccc([N+](=O)[O-])cc2o1,growth,[1],0.103% (active)
Cc1ccc(NC(=O)c2ccc(CN3CCOCC3)c(C(F)(F)F)c2)cc1Oc1ccc(-c2[nH]nc3ncnc(N)c23)cc1,growth,[1],80.9%
OC1CCc2c(-c3ccc4ncnc(N5CCc6cc(F)c(Cl)cc65)c4c3)cncc21 (stereo not given),growth,[1],34.3%
CCCn1cnc2c(c1=N)C(c1ccc(Cl)cc1)c1sc3c(C)cccc3c1O2 (stereo not given),growth,[1],-20% (active)
CCOC(=O)c1c(N)c(C#N)cn1-c1cc(OC)c(OC)c(OC)c1,growth,[1],96.1%
CC1=C(C)C(=O)C(Nc2ccccc2)=C(Cl)C1=O,growth,[1],45.6%
CC(C)(O)c1cncc(-c2ccc3ncnc(NCc4ccccc4)c3c2)c1,growth,[1],105%
C=CCSC1=NC2C(N(CC)C(=O)N2CC)N1/N=C/C=C/c1ccccc1OC (stereo not given),growth,[1],45.6%
COC(=O)C1CN(S(=O)(=O)/N=C2\NC(=O)NC2=C(Cl)Cl)C1,growth,[1],101%
CCn1c2ccc(/C=N/N(C)S(=O)(=O)CCN(C)C)cc2c2cc(/C=N/N(C)S(=O)(=O)CCN(C)C)ccc21,growth,[1],42.5%
Oc1ccc(-c2nnc(SCc3ccc(O)c4ncccc34)o2)cc1,growth,[1],5.77% (active)
CC1(C)CC[C@]2(C(=O)O)CC[C@]3(C)C(=CCC4[C@@]5(C)C[C@@H](O)[C@@H]6OC(c7cccc([N+](=O)[O-])c7)OC[C@@]6(C)C5CC[C@]43C)C2C1 (stereo not given in full),growth,[1],42.5%
Nc1nc(-c2cccc([N+](=O)[O-])c2)c(N=Nc2ccc([N+](=O)[O-])cc2Cl)s1,growth,[1],6.8% (active)
C#C[C@]1(O)CC[C@H]2[C@@H]3CC=C4c5sc(-c6ccc(F)cn6)nc5CC[C@]4(C)[C@H]3CC[C@@]21C,growth,[1],8.65% (active)
CC1=CC(=O)CC(C)(C)[C@@]1(O)/C=C/C(C)=C\C(=O)O,growth,[1],-41.9% (active)
CN(C)C(=O)C1=NC(CO)C(=O)N(c2ccc(Cl)cc2)N1 (stereo not given),growth,[1],110%
CN(C)CC(=O)Nc1nc(-c2cccc(NS(=O)(=O)c3cccc4c(N(C)C)cccc34)c2)cs1,growth,[1],80.8%
N#Cc1cn(Cc2ccc(Cl)cc2Cl)c(C(=O)c2ccc(Br)cc2)c1N,growth,[1],96.6%
O=C(CCl)Nc1ccc(NC(=O)c2cc(Cl)ccc2O)c(Cl)c1,growth,[1],49.3%
COC(=O)[C@@H](Cc1c[nH]c2ccccc12)NC(=O)CCCCOc1cc(O)c2c(=O)cc(-c3ccccc3)oc2c1,growth,[1],84.1%
